Experimental data taken from PubChem BioAssay (NCI).
About 83,000 compounds went through this panel and 20% of them were active in at least one assay; those are over-represented in the sample as a whole.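 Activity criterion: percent growth below 10, measured after cells in 96-well plates were exposed to a single compound concentration for 48 hours.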 Unmarked numbers belong to inactive results. The source made the active and inactive calls.

Assays:
Assay in all cases: NCI-60 one-dose screen, 48 h (100 = growth as untreated, 0 = no growth, -100 = all killed)
Settings in all cases: 10 µM unless noted
[1] = test system: NCI-H23 lung
[2] = test system: NCI-H226 lung
[3] = test system: NCI-H322M lung
[4] = test system: HOP-62 NSCLC
[5] = test system: NCI-H460 lung
[6] = test system: HOP-92 NSCLC
[7] = test system: NCI-H522 lung
[8] = test system: A549/ATCC NSCLC
[9] = test system: 786-0 renal
[10] = test system: COLO 205 colon
[11] = test system: DU-145 prostate
[12] = test system: K-562 leukemia
[13] = test system: MALME-3M melanoma
[14] = test system: MDA-MB-231 breast
[15] = test system: RXF 393 renal
[16] = test system: SF-268 CNS
[17] = test system: SF-295 CNS
[18] = test system: SF-539 CNS
[19] = test system: UACC-257 melanoma
[20] = test system: M14 melanoma

SMILES	growth [1]	growth [2]	growth [3]	growth [4]	growth [5]	growth [6]	growth [7]	growth [8]	growth [9]	growth [10]	growth [11]	growth [12]	growth [13]	growth [14]	growth [15]	growth [16]	growth [17]	growth [18]	growth [19]	growth [20]
CC(=O)N(CCCCCCN(C(C)=O)C(C)=O)C(C)=O	108% [100 µM]	101% [100 µM]	108% [100 µM]	112% [100 µM]	109% [100 µM]	106% [100 µM]	102% [100 µM]	106% [100 µM]	96% [100 µM]	134% [100 µM]	106% [100 µM]	102% [100 µM]	107% [100 µM]	98% [100 µM]	112% [100 µM]	104% [100 µM]	110% [100 µM]	98.3% [100 µM]	95.1% [100 µM]	105% [100 µM]
Cc1c(-c2ccc(C3CCCCC3)cc2)nc2ccc(F)cc2c1C(=O)O	53.5%	64.1%	56.4%	61.7%	7.22% (active)	83.3%	38.5%	21.3%	38%	44.2%	39.3%	22.9%	62.1%	62.7%	74.1%	42.8%	2.98% (active)	37.1%	65.2%	
CC(C)c1ccc(C(=O)OCCCl)cc1	94%	106%	92.7%	82.2%	105%	163%	97.2%	97.9%	95.2%	110%	117%	103%	89.9%	105%	41.8%	112%	83.8%	104%	95.3%	
CC1(c2ccccc2)CO1 (stereo not given)	108%	109%	125%	97.2%	115%	95.7%	99.2%	103%	102%	114%	111%	106%	118%	108%	120%	107%	110%	102%	102%	108%
CCOC(=O)Nc1nccs1	112%	99.6%	99.6%	103%	104%	92.3%	104%	98.3%	100%	104%	109%	119%	97.3%	87%	108%	117%	108%	101%	98%	
Cc1cc(NC(=O)c2ccccc2)c(Cl)cc1N	98.6%	97.1%	97.7%	96.7%	99.9%	106%	79.5%	99.4%	92.1%	129%	126%	98.8%	103%	96%	124%	114%	94%	95.5%	100%	
Nc1ccn(C2OC(CO)C(O)C2F)c(=O)n1 (stereo not given)	83.7%	101%	107%	63.5%	70.1%	78.3%	51.4%	68%	79.9%	65.1%	89.4%	83.7%	73%	89.2%	100%	86.3%	98.6%	92.2%	95.1%	
NC(=S)c1c(N)n(C2OC(CO)C(O)C2O)c2ncnc(N)c12 (stereo not given)	-0.783% (active)	14%	-25.8% (active)	3.76% (active)	-0.26% (active)	-21.5% (active)	-53.5% (active)	5.46% (active)	-0.846% (active)	-50.9% (active)	4.75% (active)	-17.2% (active)	-53.4% (active)	29.7%	-69.3% (active)	-3.78% (active)	-0.294% (active)	-51.2% (active)	-10.2% (active)	-24.5% (active)
